# Experiments:
# Assay in all cases: SPOT peptide array binding signal intensity (averaged, normalized) (arbitrary units (background-subtracted, floor 0; scale differs between SH3 domains)); higher = stronger binding of the SH3 domain to the peptide
# AgAbp1 = target: AgAbp1
# Method in brief: (§1)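 E. coli BL21(DE3) was used to express GST-fused SH3 domains from four yeast species, which were then purified on glutathione Sepharose. These were incubated at 10 μg/ml in TBS-based blocking buffer overnight at 4°C on cellulose membranes carrying synthetic 15-mer peptides, in which cysteines were replaced by serines. Binding signal is the replicate average of normalized, background-subtracted spot intensity, in arbitrary units that differ between domains.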
# AgBbc1 = target: AgBbc1
# Method in brief: as §1
# AgBem1-D1 = target: AgBem1-D1
# Method in brief: as §1
# AgBzz1-D1 = target: AgBzz1-D1
# Method in brief: as §1
# AgBzz1-D2 = target: AgBzz1-D2
# Method in brief: as §1
# AgCyk3 = target: AgCyk3
# Method in brief: as §1
# AgFus1 = target: AgFus1
# Method in brief: as §1
# AgHof1 = target: AgHof1
# Method in brief: as §1
# AgHse1 = target: AgHse1
# Method in brief: as §1
# AgLsb1 = target: AgLsb1
# Method in brief: as §1
# AgLsb4 = target: AgLsb4
# Method in brief: as §1
# AgMyo5 = target: AgMyo5
# Method in brief: as §1
# AgNbp2 = target: AgNbp2
# Method in brief: as §1
# AgRvs167 = target: AgRvs167
# Method in brief: as §1
# AgSho1 = target: AgSho1
# Method in brief: as §1
# AgSla1-D1-D2 = target: AgSla1-D1-D2
# Method in brief: as §1
# AgSla1-D3 = target: AgSla1-D3
# Method in brief: as §1
# CaAbp1-D1 = target: CaAbp1-D1
# Method in brief: as §1
# CaAbp1-D2 = target: CaAbp1-D2
# Method in brief: as §1
# CaBbc1 = target: CaBbc1
# Method in brief: as §1
# CaBem1-D1 = target: CaBem1-D1
# Method in brief: as §1
# CaBzz1-D1 = target: CaBzz1-D1
# Method in brief: as §1
# CaBzz1-D2 = target: CaBzz1-D2
# Method in brief: as §1
# CaCyk3 = target: CaCyk3
# Method in brief: as §1
# CaFus1 = target: CaFus1
# Method in brief: as §1
# CaHof1 = target: CaHof1
# Method in brief: as §1
# CaHse1 = target: CaHse1
# Method in brief: as §1
# CaLsb1 = target: CaLsb1
# Method in brief: as §1
# CaLsb4 = target: CaLsb4
# Method in brief: as §1
# CaMyo5 = target: CaMyo5
# Method in brief: as §1
# CaNbp2 = target: CaNbp2
# Method in brief: as §1
# CaRvs167 = target: CaRvs167
# Method in brief: as §1
# CaRvs167-3 = target: CaRvs167-3
# Method in brief: as §1
# CaSho1 = target: CaSho1
# Method in brief: as §1
# CaSla1-D1-D2 = target: CaSla1-D1-D2
# Method in brief: as §1
# CaSla1-D3 = target: CaSla1-D3
# Method in brief: as §1
# ScAbp1 = target: ScAbp1
# Method in brief: as §1
# ScBbc1 = target: ScBbc1
# Method in brief: as §1
# ScBem1-D1 = target: ScBem1-D1
# Method in brief: as §1
# ScBzz1-D1 = target: ScBzz1-D1
# Method in brief: as §1
# ScBzz1-D2 = target: ScBzz1-D2
# Method in brief: as §1
# ScCyk3 = target: ScCyk3
# Method in brief: as §1
# ScFus1 = target: ScFus1
# Method in brief: as §1
# ScHof1 = target: ScHof1
# Method in brief: as §1
# ScHse1 = target: ScHse1
# Method in brief: as §1
# ScLsb1 = target: ScLsb1
# Method in brief: as §1
# ScLsb2 = target: ScLsb2
# Method in brief: as §1
# ScLsb3 = target: ScLsb3
# Method in brief: as §1
# ScLsb4 = target: ScLsb4
# Method in brief: as §1
# ScMyo3 = target: ScMyo3
# Method in brief: as §1
# ScMyo5 = target: ScMyo5
# Method in brief: as §1
# ScNbp2 = target: ScNbp2
# Method in brief: as §1
# ScPex13 = target: ScPex13
# Method in brief: as §1
# ScRvs167 = target: ScRvs167
# Method in brief: as §1
# ScSho1 = target: ScSho1
# Method in brief: as §1
# ScSla1-D1-D2 = target: ScSla1-D1-D2
# Method in brief: as §1
# ScSla1-D3 = target: ScSla1-D3
# Method in brief: as §1
# SpAbp1-D1 = target: SpAbp1-D1
# Method in brief: as §1
# SpBbc1 = target: SpBbc1
# Method in brief: as §1
# SpBzz1-D1 = target: SpBzz1-D1
# Method in brief: as §1
# SpBzz1-D2 = target: SpBzz1-D2
# Method in brief: as §1
# SpCyk3 = target: SpCyk3
# Method in brief: as §1
# SpHof1 = target: SpHof1
# Method in brief: as §1
# SpHof1-2 = target: SpHof1-2
# Method in brief: as §1
# SpHof1-3 = target: SpHof1-3
# Method in brief: as §1
# SpHse1 = target: SpHse1
# Method in brief: as §1
# SpLsb1 = target: SpLsb1
# Method in brief: as §1
# SpLsb4 = target: SpLsb4
# Method in brief: as §1
# SpMyo1 = target: SpMyo1
# Method in brief: as §1
# SpNbp2 = target: SpNbp2
# Method in brief: as §1
# SpPex13 = target: SpPex13
# Method in brief: as §1
# SpRvs167 = target: SpRvs167
# Method in brief: as §1
# SpSla1-D1-D2 = target: SpSla1-D1-D2
# Method in brief: as §1
# SpSla1-D3 = target: SpSla1-D3
# Method in brief: as §1
binder,measurement,setting,value
QLMKNLPKIPLLNDI,SPOT peptide array binding signal intensity,AgAbp1,≤ 0
same,SPOT peptide array binding signal intensity,AgBbc1,5.5
same,SPOT peptide array binding signal intensity,AgBem1-D1,301
same,SPOT peptide array binding signal intensity,AgBzz1-D1,20
same,SPOT peptide array binding signal intensity,AgBzz1-D2,36.5
same,SPOT peptide array binding signal intensity,AgCyk3,≤ 0
same,SPOT peptide array binding signal intensity,AgFus1,336
same,SPOT peptide array binding signal intensity,AgHof1,113
same,SPOT peptide array binding signal intensity,AgHse1,229
same,SPOT peptide array binding signal intensity,AgLsb1,1.75
same,SPOT peptide array binding signal intensity,AgLsb4,16.5
same,SPOT peptide array binding signal intensity,AgMyo5,2.75
same,SPOT peptide array binding signal intensity,AgNbp2,120
same,SPOT peptide array binding signal intensity,AgRvs167,1.67
same,SPOT peptide array binding signal intensity,AgSho1,3070
same,SPOT peptide array binding signal intensity,AgSla1-D1-D2,≤ 0
same,SPOT peptide array binding signal intensity,AgSla1-D3,2.75
same,SPOT peptide array binding signal intensity,CaAbp1-D1,9.5
same,SPOT peptide array binding signal intensity,CaAbp1-D2,46
same,SPOT peptide array binding signal intensity,CaBbc1,14.5
same,SPOT peptide array binding signal intensity,CaBem1-D1,187
same,SPOT peptide array binding signal intensity,CaBzz1-D1,222
same,SPOT peptide array binding signal intensity,CaBzz1-D2,121
same,SPOT peptide array binding signal intensity,CaCyk3,4
same,SPOT peptide array binding signal intensity,CaFus1,670
same,SPOT peptide array binding signal intensity,CaHof1,2.75
same,SPOT peptide array binding signal intensity,CaHse1,168
same,SPOT peptide array binding signal intensity,CaLsb1,2.5
same,SPOT peptide array binding signal intensity,CaLsb4,590
same,SPOT peptide array binding signal intensity,CaMyo5,83.8
same,SPOT peptide array binding signal intensity,CaNbp2,355
same,SPOT peptide array binding signal intensity,CaRvs167,19.5
same,SPOT peptide array binding signal intensity,CaRvs167-3,≤ 0
same,SPOT peptide array binding signal intensity,CaSho1,1860
same,SPOT peptide array binding signal intensity,CaSla1-D1-D2,384
same,SPOT peptide array binding signal intensity,CaSla1-D3,205
same,SPOT peptide array binding signal intensity,ScAbp1,≤ 0
same,SPOT peptide array binding signal intensity,ScBbc1,3
same,SPOT peptide array binding signal intensity,ScBem1-D1,3
same,SPOT peptide array binding signal intensity,ScBzz1-D1,15.5
same,SPOT peptide array binding signal intensity,ScBzz1-D2,39.5
same,SPOT peptide array binding signal intensity,ScCyk3,5
same,SPOT peptide array binding signal intensity,ScFus1,526
same,SPOT peptide array binding signal intensity,ScHof1,11.2
same,SPOT peptide array binding signal intensity,ScHse1,267
same,SPOT peptide array binding signal intensity,ScLsb1,5.75
same,SPOT peptide array binding signal intensity,ScLsb2,2
same,SPOT peptide array binding signal intensity,ScLsb3,292
same,SPOT peptide array binding signal intensity,ScLsb4,67.5
same,SPOT peptide array binding signal intensity,ScMyo3,25
same,SPOT peptide array binding signal intensity,ScMyo5,2.25
same,SPOT peptide array binding signal intensity,ScNbp2,217
same,SPOT peptide array binding signal intensity,ScPex13,580
same,SPOT peptide array binding signal intensity,ScRvs167,5
same,SPOT peptide array binding signal intensity,ScSho1,1950
same,SPOT peptide array binding signal intensity,ScSla1-D1-D2,319
same,SPOT peptide array binding signal intensity,ScSla1-D3,538
same,SPOT peptide array binding signal intensity,SpAbp1-D1,2.5
same,SPOT peptide array binding signal intensity,SpBbc1,≤ 0
same,SPOT peptide array binding signal intensity,SpBzz1-D1,250
same,SPOT peptide array binding signal intensity,SpBzz1-D2,10.8
same,SPOT peptide array binding signal intensity,SpCyk3,4
same,SPOT peptide array binding signal intensity,SpHof1,369
same,SPOT peptide array binding signal intensity,SpHof1-2,1050
same,SPOT peptide array binding signal intensity,SpHof1-3,970
same,SPOT peptide array binding signal intensity,SpHse1,206
same,SPOT peptide array binding signal intensity,SpLsb1,1
same,SPOT peptide array binding signal intensity,SpLsb4,628
same,SPOT peptide array binding signal intensity,SpMyo1,106
same,SPOT peptide array binding signal intensity,SpNbp2,88
same,SPOT peptide array binding signal intensity,SpPex13,146
same,SPOT peptide array binding signal intensity,SpRvs167,22.8
same,SPOT peptide array binding signal intensity,SpSla1-D1-D2,20.5
same,SPOT peptide array binding signal intensity,SpSla1-D3,251

# Reference: the supplement of paper PMC4466140
